Measured values as given in PubChem BioAssay (NCATS).
Several values for one entry are separate records, joined by “and”; a condition that tells them apart may be missing. Equal values may be shown once. Records with an inconclusive call do not appear. Activity calls are given as the source filed them. Calls follow the shape of the dose curve; as a rule, active = well fitted curve in the direction sought with a large enough effect; inconclusive = small, poorly fitted or top-dose-only effect, or another doubt; inactive = no such curve, though single readings can be large; an effect the other way counts as inactive or inconclusive.

Columns and labels:
[1] = molecular target: Aldehyde dehydrogenase, mitochondrial (Homo sapiens) (UniProt P05091); test: qHTS for Inhibitors of the Aldehyde Dehydrogenase Family (ALDH2) Primary screen (AID 2061308);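 also: plate controls were vehicle for no effect and reference inhibitor for full effect; nearly all actives have a fitted effect of over 55% in size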
[2] = molecular target: Retinaldehyde dehydrogenase 3 (Homo sapiens) (UniProt P47895); test: qHTS for Inhibitors of the Aldehyde Dehydrogenase Family (ALDH1A3) Primary screen (AID 2061315);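 also: plate controls were DMSO vehicle for no effect and reference inhibitor for full effect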
[3] = BET inhibitor-based combinations targeting novel dependencies in MECOM-rearranged (r) AML: OCI-AML3 cell line (AID 2202232); conditions: Potency: OCI-AML3 viability; also: nearly all actives have a fitted effect of over 35% in size; also: potency is read from the fitted curve at half-maximal effect
Procedure, shortened: (§1)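 Luminescent ATP readout (CellTiter-Glo) after 48 hr drug exposure gives viability. Curves span 11 concentrations and are normalized to DMSO and empty wells. Activity is reported as area under the curve and its Z-transform within each cell line.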

[4] = BET inhibitor-based combinations targeting novel dependencies in MECOM-rearranged (r) AML: MV-4-11 cell line (AID 2202233); also: nearly all actives have a fitted effect of over 45% in size; also: potency is read from the fitted curve at half-maximal effect
Procedure, shortened: (§2)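 Luminescent ATP readout (CellTiter-Glo, 15 min at room temperature) after 48 hr drug exposure gave viability. Dose-response curves, normalized to DMSO and empty-well controls, were summarized as area under the curve and its mean-centred Z-score.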

[5] = BET inhibitor-based combinations targeting novel dependencies in MECOM-rearranged (r) AML: HNT-34 cell line (AID 2202234); also: nearly all actives have a fitted effect of over 35% in size; also: potency is read from the fitted curve at half-maximal effect
Procedure, shortened: as §2

[6] = BET inhibitor-based combinations targeting novel dependencies in MECOM-rearranged (r) AML: UCSD-AML1 cell line (AID 2202235); also: nearly all actives have a fitted effect of over 40% in size; also: potency is read from the fitted curve at half-maximal effect
Procedure, shortened: as §2

[7] = BET inhibitor-based combinations targeting novel dependencies in MECOM-rearranged (r) AML: AML-191 cell line (AID 2202236; also: nearly all actives have a fitted effect of over 35% in size; also: potency is read from the fitted curve at half-maximal effect)
Procedure, shortened: as §1

[8] = BET inhibitor-based combinations targeting novel dependencies in MECOM-rearranged (r) AML: AML-194 cell line (AID 2202237; also: nearly all actives have a fitted effect of over 40% in size; also: potency is read from the fitted curve at half-maximal effect)
Procedure, shortened: as §1

[9] = BET inhibitor-based combinations targeting novel dependencies in MECOM-rearranged (r) AML: SET-2 cell line (AID 2202231); conditions: SET-2 AML cells viability, CellTiter-Glo luminescence, 48 h; viability: active compounds read low, concentration not given here; also: nearly all actives have a fitted effect of over 35% in size; also: potency is read from the fitted curve at half-maximal effect;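 as to viability: plate controls were DMSO treated cells for no effect and wells without cells for full effect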
Procedure, shortened: as §1

COc1c(O)cc2c(c1O)[C@@H]1O[C@H](CO)[C@@H](O)[C@H](O)[C@H]1OC2=O
inactive: Potency [1] | Potency [2]

Fc1ccc(-c2nc(-c3ccccc3F)[nH]c2-c2ccncc2)cc1
active: Potency [6] 4.17 µM
inactive: Potency [1] | Potency [2] | Potency [3] | Potency [4] | Potency [5] | Potency [7] | Potency [8]

Cc1n[nH]c(C)c1Cc1sc2c(c1C(=O)N1C[C@H](O)CO1)c(=O)n(C)c(=O)n2CC(C)C
inactive: Potency [1] | Potency [2] | viability [9] 111% | Potency [4] | Potency [5] | Potency [6] | Potency [7] | Potency [8]

C[C@]12C[C@@H](O)[C@@H]3C[C@@]1(O[C@@H]1O[C@H](CO)[C@@H](O)[C@H](O)[C@H]1O)[C@]3(COC(=O)c1ccccc1)C(=O)O2
inactive: Potency [1] | Potency [2]

C=CC(=O)Nc1cccc(Sc2nc(Nc3ccc(N4CCN(C)CC4)cc3)ncc2Cl)c1
inactive: Potency [1] | Potency [2]
active: Potency [9] 11.8 µM | Potency [3] 13.2 µM | Potency [4] 2.95 µM | Potency [5] 6.61 µM | Potency [6] 9.34 µM | Potency [7] 10.5 µM | Potency [8] 10.5 µM

CC(=O)OCC(=O)[C@@]1(O)CC[C@H]2[C@@H]3CCC4=CC(=O)C=C[C@]4(C)[C@H]3[C@@H](O)C[C@@]21C
inactive: Potency [1] | Potency [2] | viability [9] 114% | Potency [4] | Potency [6]
active: Potency [7] 0.833 µM | Potency [8] 0.372 µM

C=CC(=O)Nc1cc(Nc2nccc(-c3cn(C)c4ccccc34)n2)c(OC)cc1N(C)CCN(C)C
active: Potency [9] 9.34 µM | Potency [3] 3.72 µM | Potency [4] 2.95 µM | Potency [5] 5.25 µM | Potency [6] 4.68 µM | Potency [7] 8.33 µM | Potency [8] 7.42 µM
inactive: Potency [1] | Potency [2]

CCOc1ccn(-c2ccc(F)cc2)c(=O)c1C(=O)Nc1ccc(Oc2ccnc(N)c2Cl)c(F)c1
active: Potency [4] 1.48 µM | Potency [5] 11.8 µM | Potency [7] 8.33 µM
inactive: Potency [1] | Potency [2] | viability [9] 104% | Potency [6]

COc1cc2c(Nc3ccc(Cl)c(Cl)c3F)ncnc2cc1OCC1C[C@@H]2CN(C)C[C@@H]2C1 (stereo not given in full)
inactive: Potency [1] | Potency [2]
active: Potency [9] 23.5 µM and 20.9 µM | Potency [3] 18.6 µM and 13.2 µM | Potency [4] 5.9 µM and 5.25 µM | Potency [5] 1.05 µM and 1.18 µM | Potency [6] 9.34 µM | Potency [7] 14.8 µM and 10.5 µM | Potency [8] 13.2 µM and 10.5 µM

O=C(Nc1nc2cc(C(F)(F)F)cc(NC3CC3)n2n1)c1cccnc1
inactive: Potency [1] | Potency [2]

CC(C)[C@@H](CS(=O)(=O)C(C)C)N1C(=O)[C@@](C)(CC(=O)O)C[C@H](c2cccc(Cl)c2)[C@H]1c1ccc(Cl)cc1
active: Potency [3] 2.35 µM | Potency [4] 1.86 µM | Potency [5] 1.66 µM | Potency [6] 1.86 µM | Potency [7] 2.35 µM
inactive: Potency [1] | Potency [2]

COc1cc2c(cc1OC)CN(CCc1ccc(NC(=O)c3cc(OC)c(OC)cc3NC(=O)c3cnc4ccccc4c3)cc1)CC2
inactive: Potency [1] | Potency [2] | viability [9] 119% | Potency [4] | Potency [5] | Potency [6] | Potency [7] | Potency [8]

Cc1nc2ccc(-n3ncc(C(=O)c4cc5ccccc5[nH]4)c3N)cc2[nH]1
active: Potency [4] 6.61 µM | Potency [8] 16.6 µM
inactive: Potency [1] | Potency [2]

COc1cc(Nc2c(C#N)cnc3cc(OCCCN4CCN(C)CC4)c(OC)cc23)c(Cl)cc1Cl
active: Potency [9] 16.6 µM | Potency [3] 6.61 µM | Potency [4] 3.32 µM | Potency [5] 0.59 µM | Potency [6] 8.33 µM | Potency [8] 7.42 µM
inactive: Potency [1] | Potency [2]
